From PubChem BioAssay (NCATS)
Records with an inconclusive call do not appear. Where a call stands in place of a potency, no number is given. Calls of active or inactive are those of the source. Calls follow the shape of the dose curve; as a rule, active = well fitted inhibition curve with a large enough effect; inconclusive = small, poorly fitted or top-dose-only effect; inactive = no such curve, though single readings can be large or run the other way.

How the values were obtained:
[1] = test system: Zika virus NS2B-NS3 protease (unlinked complex); experiment: Primary screen GU Rhodamine qHTS for Zika virus inhibitors: Unlinked NS2B-NS3 protease assay (AID 1347159); also: nearly all actives have a fitted effect of over 60% in size
In short: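 Unlinked NS2B/NS3, 25 nM; Rhod110 peptide, 1.5 microM; compounds, up to 114 microM. Reaction run 15 min at RT in 10 mM Tris-HCl pH 8.0, 0.01% Tween 20; kinetic fluorescence change fitted with a 4-parameter Hill model.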

[2] = test system: Zika virus NS2B-NS3 protease (linked construct); experiment: Primary screen NINDS Rhodamine qHTS for Zika virus inhibitors (AID 1347160); also: nearly all actives have a fitted effect of over 55% in size
In short: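 Single-chain NS2B-NS3 protease, 25 nM, pH 8.0; compounds preincubated 15 min. Activity: Rhodamine110 release from 1.5 microM substrate over 15 min, room temperature, data fitted to 4-parameter Hill.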

Structure (SMILES) | Potency [1] | Potency [2]
CC(C)c1cc(-c2n[nH]c(=O)n2-c2ccc3c(ccn3C)c2)c(O)cc1O | inactive | inactive
CC(C)(C)c1cc(NC(=O)Nc2ccc(-c3cn4c(n3)sc3cc(OCCN5CCOCC5)ccc34)cc2)no1 | inactive | inactive
CS(=O)(=O)N1CCN(Cc2cc3nc(-c4cccc5[nH]ncc45)nc(N4CCOCC4)c3s2)CC1 | inactive | inactive
NCC(=O)Nc1ccc(-n2nc(C(F)(F)F)cc2-c2ccc3c(ccc4ccccc43)c2)cc1 | inactive | inactive
C1Cc2[nH]nc(-c3nn[nH]n3)c2C1 | inactive | inactive
CN(C)Cc1c(C(=O)NCCOc2ccc(C(=O)NO)cc2)oc2ccccc12 | inactive | inactive
Cn1cc(-c2[nH]c3cc(NC(=O)[C@H](N)C4CCCCC4)cc4c3c2C=NNC4=O)cn1 | inactive | inactive
Cc1cc(Nc2cc(N3CCN(C)CC3)nc(Sc3ccc(NC(=O)C4CC4)cc3)n2)n[nH]1 | inactive | inactive
CCCn1c(=O)c2[nH]c(-c3cnn(Cc4cccc(C(F)(F)F)c4)c3)nc2n(CC)c1=O | inactive | inactive
O=C(O)CCCc1c[nH]c2ccccc12 | inactive | inactive
CNC(=O)CN1CCC(Oc2cc3c(Nc4cccc(Cl)c4F)ncnc3cc2OC)CC1 | inactive | inactive
c1ccc2c(CCNc3ccc(Nc4ccncc4)cc3)c[nH]c2c1 | inactive | inactive
CN1CCN(Cc2ccc(NC(=O)Nc3ccc(Oc4cc(NC(=O)C5CC5)ncn4)cc3)cc2C(F)(F)F)CC1 | inactive | inactive
